Assay results: PubChem BioAssay
Unmarked numbers belong to inactive results. No rule for the calls is given here.

biological target: Pantothenate synthetase (Mycobacterium tuberculosis (strain ATCC 25618 / H37Rv)) (UniProt P9WIL5); assay: Recombinant Mtb pantothenate synthetase (PanC) inhibitors, coupled enzyme, confirmatory (AID 375); details: coupled enzyme assay; at 10 µM, hits give high values;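 also: 0% = full reaction with vehicle and 100% = no enzyme background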
Sequence (P9WIL5 whole entry, looked up): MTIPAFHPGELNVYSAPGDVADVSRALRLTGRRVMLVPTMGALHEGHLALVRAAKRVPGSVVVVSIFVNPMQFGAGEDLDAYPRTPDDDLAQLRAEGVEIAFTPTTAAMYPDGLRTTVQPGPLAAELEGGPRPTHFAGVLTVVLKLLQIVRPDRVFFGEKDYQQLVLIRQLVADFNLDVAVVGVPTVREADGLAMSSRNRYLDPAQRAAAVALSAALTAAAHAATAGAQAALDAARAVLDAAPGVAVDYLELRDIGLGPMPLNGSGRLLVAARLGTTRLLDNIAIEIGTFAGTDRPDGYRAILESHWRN

Row | Structure (SMILES) | inhibition [%]
1 | CC(OC(=O)C1CC=CCC1C(N)=O)C(Cl)=C(Cl)Cl (stereo not given) | 0
2 | OCCNCC(O)Cn1ccc2ccccc21 (stereo not given) | 2
3 | CC(N)C12CC3CC(C1)CC(C(C)N)(C3)C2 (stereo not given) | 0
4 | CCOC(=O)C1=C(c2ccccc2)Nc2nc(C)nn2C1c1cccc(OC)c1OC (stereo not given) | 0
5 | O=C(C1CCCN(S(=O)(=O)c2cnc[nH]2)C1)N1CC(=O)N(CCc2ccccc2)C(=O)C1 (stereo not given) | 0
6 | CC(=O)Nc1cccc(Oc2nc(C)cc(C)c2C#N)c1 | 1
7 | Cc1ccc(S(=O)(=O)N2CCC(C(=O)N3CCN(Cc4ccccc4)CC3)CC2)cc1 | 0
8 | Cn1c(SCC(=O)O)nnc1C1CCCCC1 | 1
9 | COc1cc(OC)cc(C(=O)NCCN2CCOCC2)c1 | 0
10 | O=C1NC(=O)C(CC(=O)N(Cc2ccco2)C2(C(=O)NC3CCCC3)CCCCC2)N1 (stereo not given) | 0
11 | CN(C)C(CNc1nnnn1-c1ccccc1)c1ccco1 (stereo not given) | 2
12 | O=C(C1CCCO1)N1CCc2ccccc21 (stereo not given) | 10
13 | CCn1cc(C(=O)N2CCCC2)c(=O)c2cc(S(=O)(=O)N3CCOCC3)ccc21 | 0
14 | Cc1nn(C)c(C)c1NC(=O)CSc1nc(Cc2ccccc2)nc2c1cnn2-c1ccccc1 | 2
15 | O=C(c1ccccc1)N1CCN(CC2CC=CCC2)CC1 (stereo not given) | 0
16 | CCOc1ccc2c(O)csc2c1 | 0
17 | CSc1cccc(NC(=O)CN(C)S(=O)(=O)c2ccccc2)c1 | 0
18 | CC(=O)Nc1ccc(S(=O)(=O)N2CCN=C2C)cc1 | 3
19 | CCOc1cc(NC(=O)c2ccco2)c(OCC)cc1NC(=O)CCc1ccc(OC)cc1 | 3
20 | COCCNC(=O)CN(C)S(=O)(=O)c1ccc2c(c1)OCCO2 | 7

Row | Structure (SMILES) | inhibition [%]
21 | Cc1csc2ncc(C(=O)Nc3ccccc3Cl)c(=O)n12 | 3
22 | COc1cccc(OCC(O)CN2CCN(CCO)CC2)c1 (stereo not given) | 0
23 | CCCC(CCC)C(=O)NCCN1CCOCC1 | 0
24 | CCOC(=O)c1cnn(-c2cc(C)c3cc(C)cc(C)c3n2)c1N | 0
25 | C=CCn1c(SCC(=O)c2ccccc2)nnc1-c1ccc2c(c1)OCO2 | 0
26 | Cn1c(=O)c2c(nc(NCCc3ccccc3)n2CC(=O)NCCc2ccccc2)n(C)c1=O | 0
27 | Cc1ccc(CN2C(=O)CCC2C(=O)NCCCN2CCC(C)CC2)cc1 (stereo not given) | 8
28 | O=C(NCCCN1CCCC1=O)C1CCN(S(=O)(=O)N2CCOCC2)CC1 | 0
29 | Cc1nc2cc(CO)ccc2n1C | 4
30 | Clc1ccc(OCc2nc(-c3ccccn3)no2)c(Br)c1 | 0
31 | O=C1c2ccccc2C(=O)N1c1cccc(-c2nc3ccccc3o2)c1 | 7
32 | COc1ccc(C(C(=O)NC2CCCCC2)N2CCC3(CC2)OCCO3)cc1 (stereo not given) | 0
33 | CC(C)Cc1nc(S(=O)(=O)c2ccc(Cl)cc2)c(N2CCOCC2)o1 | 0
34 | CCN(CCO)C1CC(=O)N(c2ccccc2C)C1=O (stereo not given) | 0
35 | COc1ccc(-n2cnnc2SCCC#N)cc1 | 0
36 | Cc1ccc(S(=O)(=O)NCC(c2cccnc2)N(C)C)cc1 (stereo not given) | 3
37 | Cc1cc(=O)n(C)c(=O)n1CCCCCN1CCCC1 | 0
38 | COc1cccc(C(=O)Nc2ccc(NC(=O)C(C)(C)C)cn2)c1 | 0
39 | CCOc1ccc(NC(=O)CN(C)S(=O)(=O)c2cccs2)cc1 | 13
40 | CCN(CCCNC(=O)C1CCCN(S(=O)(=O)c2cnc[nH]2)C1)c1ccccc1 (stereo not given) | 1
